High-throughput results from PubChem.
GDH-TPI counter-1: counter-screen for M. tuberculosis FBA inhibitors: GDH-TPI coupled enzymes. actives 1.2% (n = 360,000). GDH-TPI coupled enzyme counterscreen, NADH absorbance. inhibition, % at 4.8 µM. AID 588335;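 also: 0% = DMSO wells and 100% = wells lacking the enzyme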
RecA splice inh: Mtb RecA intein splicing inhibition; inhibition, % (concentration not given with the values); cell-free RecA intein splicing, fluorescence; actives 0.75% (n = 290,000); P9WHJ3; AID 2221; in the data active = inhibition above about 30%;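 also: 0% = vehicle wells and 100% = reference inhibitor control wells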
CCHFV vOTU inh: CCHFV vOTU protease inhibition; inhibition, % at 11.5 µM; Pep-AMC fluorescence; AID 651958; actives 0.55% (n = 370,000); also: 0% = vehicle wells with enzyme and 100% = no enzyme wells
Mtb betalactam: beta-lactam sensitization of Mtb H37Rv; inhibition, % at 25 µM; M. tuberculosis H37Rv growth with meropenem, percent inhibition; actives 0.27% (n = 330,000); call rule not given here;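 also: growth measured after seven days incubation then overnight dye step; 0% = bacteria only wells and 100% = bacteria with antibiotic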
FBA Mtb inh: Mtb fructose-bisphosphate aldolase inhibition; AID 588726; P9WQA3; actives 2.3% (n = 360,000); inhibition, % at 1 µM; purified M. tuberculosis FBA, fluorescence read-out; in the data active = inhibition above about 27%;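 also: 0% = vehicle and 100% = reference inhibitor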
Target sequence (P9WQA3 whole entry, looked up): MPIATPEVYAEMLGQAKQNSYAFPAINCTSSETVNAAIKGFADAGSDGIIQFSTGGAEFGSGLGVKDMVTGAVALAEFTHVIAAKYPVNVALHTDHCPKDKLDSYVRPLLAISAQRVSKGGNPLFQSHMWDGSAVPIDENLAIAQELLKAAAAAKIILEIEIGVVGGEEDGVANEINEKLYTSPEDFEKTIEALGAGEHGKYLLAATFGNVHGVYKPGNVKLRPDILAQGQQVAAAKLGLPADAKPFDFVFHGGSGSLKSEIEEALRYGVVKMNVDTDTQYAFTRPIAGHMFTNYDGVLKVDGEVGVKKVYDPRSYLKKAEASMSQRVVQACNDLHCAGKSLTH
Mtb FBA inh conf: Mtb FBA inhibition, confirmed. AID 651616. inhibition, % at 1 µM. actives 78% (n = 5,600). shares compounds with FBA Mtb inh. purified M. tuberculosis FBA, fluorescence read-out; in the data active = inhibition above about 27%;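 also: 0% = vehicle wells and 100% = reference inhibitor wells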
GDH-TPI counter-2: inhibits GDH-TPI coupling enzymes, flagging Mtb FBA hits | actives 81% (n = 5,600) | GDH-TPI coupled enzyme counterscreen, fluorescence | AID 652141 | shares compounds with FBA Mtb inh | inhibition, % at 1 µM; in the data active = inhibition above about 10%
GDH-TPI dose: inhibits GDH-TPI coupling enzymes in dose response. GDH-TPI coupled enzyme assay, fluorescence, artifact counterscreen. IC50, µM. actives 79% (n = 170). shares compounds with FBA Mtb inh; call rule not given here
* hit, by the source's call; i = inactive; x = no result given; + = active, no number; ! = not active in a repeat. An excerpt weighted towards active compounds, which were near 4.2% of everything screened. Rule as the data show it, unless noted: active = inhibition above about 30%; inactive = the rest.

SMILES | GDH-TPI counter-1 | RecA splice inh | CCHFV vOTU inh | Mtb betalactam | FBA Mtb inh | Mtb FBA inh conf | GDH-TPI counter-2 | others
CC1(C)Cc2nc(N3CCCC3)c(C#N)cc2CO1 | 7 | -3 | -154 | 0 | 110* | 66* | 50*
O=C1CCc2cc(S(=O)(=O)N3CCN(Cc4cccc5c4OCO5)CC3)ccc2N1 | x | x | 4 | x | x | x | x
O=C(NCC1COc2ccccc2O1)c1ccc(NC(=O)C(Cl)Cl)cc1 (stereo unspecified) | x | x | -1 | x | x | x | x
CCOC(=O)c1oc2ccc(OC)cc2c1NC(=O)CN1CCN(C)CC1 | 3 | 0 | -20 | -4 | 40* | 1 | -5
COC(=O)c1cc(-c2cccc(C(F)(F)F)c2)c(=O)n2c1CCC2 | x | x | 8 | x | x | x | x
O=C(c1cc(-c2cccs2)nc2ccccc12)N1CCN(c2ccccc2O)CC1 | 0 | 19 | -12 | 96 | 10 | x | x
COc1cc(C(=O)NCCNc2nc3cc(C)ccc3cc2C#N)cc(OC)c1OC | 10 | -22 | -25 | -2 | 13 | x | x
CC(=O)N(C(C)=O)c1ncnc2c1c(-c1ccc(Cl)cc1)nn2C(C)(C)C | -2 | 2 | -18 | 1 | 50* | -1 | 1
N#Cc1c(-c2ccccc2)c(C#N)c2nc3ccccc3n2c1N | 13 | -6 | 15 | 0 | 83* | 91* | 67*
CCCCCCSc1cc(-c2nc3ccc(C)cn3c2NCc2ccccc2)ccc1OC | 11 | 4 | 4 | 5 | 28* | 188* | 136*
O=C(c1ccc2c3c(cccc13)CC2)C1CCCN(C(=O)c2ccc[n+]([O-])c2)C1 (stereo unspecified) | 16 | -1 | -3 | 1 | 29* | + | 165*
COc1cc(C(=O)NCCCNc2nc3cc(C)c(C)cc3cc2C#N)cc(OC)c1OC | 5 | -7 | -38 | 5 | 52* | 75* | 62*
CCCCC(=O)Nc1c(-c2ccc(OC)c(OC)c2)c(=O)c2ccccc2n1C | 7 | 0 | -1 | -1 | 0 | x | x
CCOc1ccc(C2C(C(=O)OC)=CN(C(C)c3ccccc3)C=C2C(=O)OC)cc1 (stereo unspecified) | -4 | -5 | -60 | 5 | 71* | + | +
O=C(N/N=C/c1ccc2c(c1)OCO2)c1cc(-c2ccc(F)cc2)nc2ccccc12 | 22 | -4 | -4 | -2 | 0 | x | x
Cc1c(OC(C)C(=O)NCc2cccnc2)ccc2c3c(c(=O)oc12)CCCC3 (stereo unspecified) | 7 | 0 | 1 | 99 | 61* | + | +
Cc1ccc(C(O)c2ncc(-c3cccc4ccccc34)[nH]2)c(C)c1 (stereo unspecified) | -3 | x | -4 | x | 39* | + | +
CCCCn1nc2cc(C(=O)NCCc3ccc(C)cc3)ccc2c1OCC | 1 | 5 | -13 | 6 | 22 | x | x
O=[N+]([O-])c1ccc(S(=O)(=O)Nc2nc(-c3ccccc3)cs2)cc1 | 11 | 4 | 13 | -10 | 1 | x | x
C=CCn1c(SCC(=O)Nc2nncs2)nnc1-c1ccco1 | -1 | -2 | 4 | 1 | 75* | + | +
COc1ccc(-c2sc3ccccc3c2C#CCCO)cc1 | 9 | 12 | 19 | 95 | 6 | x | x
COC(=O)C1CN(Cc2ccc(C)cc2)CCS(=O)(=O)N1Cc1cn(Cc2ccc(C)cc2)nn1 (stereo unspecified) | x | x | 6 | x | x | x | x
c1ccc(Cn2c(-c3ccccc3)nc3nc4ccccc4nc32)cc1 | 43* | -1 | -13 | -3 | 56* | 161* | 132*
CC1(C)Cc2c(C#N)c(NCCO)nc(-c3ccco3)c2CO1 | 14 | -43 | -32 | 2 | 59* | 32* | 20*
COC(=O)C1CN(C2CCCC2)CCS(=O)(=O)N1Cc1ccc(C(F)(F)F)cc1 (stereo unspecified) | x | x | 9 | x | x | x | x
SMILES | GDH-TPI counter-1 | RecA splice inh | CCHFV vOTU inh | Mtb betalactam | FBA Mtb inh | Mtb FBA inh conf | GDH-TPI counter-2 | others
O=C(CNS(=O)(=O)c1ccc(Br)s1)NCc1ccccc1 | 7 | 2 | 11 | 7 | 1 | x | x
CCOC(=O)/C(C#N)=N\Nc1ccc(S(=O)(=O)Nc2nc(C)cc(C)n2)cc1 | 5 | -2 | -9 | 1 | -1 | x | x
Nc1nc(N)c2cc(Sc3ccc4ccccc4c3)ccc2n1 | 6 | 8 | 5 | 99 | 9 | x | x
S=c1nc(-c2ccccc2)n(-c2ccccc2)[nH]1 | -6 | -2 | 6 | -1 | 5 | x | x
c1cncc(C2Nc3ccccc3-c3nc4ccccc4n32)c1 (stereo unspecified) | 8 | -9 | -184 | 2 | 36* | 115* | 92*
CCCn1nc2cc(C(=O)NCc3ccc(OC(F)(F)F)cc3)ccc2c1OCC | 1 | -3 | -7 | -2 | 37* | 102* | 81*
CCOC(=O)c1cc2c(s1)-c1ccccc1CC2 | 19 | 10 | -27 | 7 | 49* | 7 | 0
O=C(NCCc1ccccc1)c1ccc2[nH]c(=O)c(=O)[nH]c2c1 | 0 | -1 | -23 | 0 | 33* | 32* | 19*
CCOC(=O)C(CC1=CS(=O)(=O)c2ccc(Cl)cc21)(NC(C)=O)C(=O)OCC | 0 | x | 10 | x | -1 | x | x
CN(Cc1ccccc1)c1oc(-c2ccco2)nc1C#N | 16 | 6 | -5 | 11 | 67* | 41* | 37*
CN1C(=O)c2cc(NC(=O)c3ccccc3)ccc2OC[C@H]2O[C@@H](CC(=O)NCC3CC3)CC[C@@H]21 | x | x | -8 | x | x | x | x
COc1ccc(C2CC(c3ccccc3)=NN2c2ccc(N)cc2)cc1 (stereo unspecified) | 15 | -38 | 2 | 83 | 0 | x | x
C=CCN1C(C(=O)OC)CN(Cc2cn(Cc3ccc(C)cc3)nn2)CCS1(=O)=O (stereo unspecified) | x | x | 8 | x | x | x | x
CNC1(c2ccccc2Cl)CCCCC1=O (stereo unspecified) | -5 | x | 2 | x | 27* | 58* | 36*
CC(C)OCCOc1ccc2oc(-c3ccco3)cc(=O)c2c1 | 22 | 1 | -142 | 35 | 77* | -3 | -4
COc1ccc2oc(C(=O)OCC(=O)N3CCCCC3)c(C)c2c1 | 4 | 4 | -23 | -8 | 37* | 125* | 113*
CCOC(=O)CC[C@@H]1CC[C@]2(CCCN(Cc3cccs3)C2)O1 | x | x | 3 | x | x | x | x
CCCC(=O)Nc1c(-c2ccc(OC)cc2)c(=O)c2ccccc2n1C | 23 | -2 | -14 | -3 | 28* | 0 | -3
CCCOc1c(Br)cc(C2C3=C(CCCC3=O)N(C)C3=C2C(=O)CCC3)cc1OC | 12 | -398 | -62 | 3 | 42* | + | +
COCCCn1c(N)c(C(=O)NCCC(C)C)c2nc3ccccc3nc21 | 2 | -229 | 7 | 98 | 34* | 74* | 62*
Cn1ccc2c(-c3ccc(C(F)(F)F)cc3)cc3c(c21)C1CCC3C1 (stereo unspecified) | x | x | -4 | x | 35* | 56* | 47*
